# From PubChem BioAssay AID2283105 (EPA ToxCast)
# Activity calls are given as the source filed them. How the source made its calls: active means hit-call score of the fitted dose curve at least 0.9, where 1 is the maximum; inactive means score below 0.9.
# Biological target: human CYP2E1, CYP2E1 (gene 1571) (UniProt P05181)
# Assay: NVS_ADME_hCYP2E1: NovaScreen (NVS) CYP450-related Enzyme Activity (ADME) Assay for human CYP2E1
# Procedure: NVS_ADME_hCYP2E1 is a biochemical, single-readout assay that uses extracted gene-proteins in a cell-free assay. Measurements were taken 0.5 hour after chemical dosing in a 96-well plate.NVS_ADME_hCYP2E1 is one of one assay component(s) measured or calculated from the NVS_ADME_hCYP2E1 assay. It is designed to make measurements of enzyme activity, a form of enzyme reporter, as detected with fluorescence intensity signals by Fluorescence technology.Data from the assay component NVS_ADME_hCYP2E1 was analyzed into 1 assay endpoint. This assay endpoint, NVS_ADME_hCYP2E1, was analyzed in the positive analysis fitting direction relative to Acetonitrile as the negative control and baseline of activity. Using a type of enzyme reporter, loss-of-signal activity can be used to understand changes in the enzymatic activity as they relate to the gene CYP2E1. Furthermore, this assay endpoint can be referred to as a primary readout, because this assay has produced multiple assay endpoints where this one serves a enzymatic activity function. To generalize the intended target to other relatable targets, this assay endpoint is annotated to the cyp intended target family, where the subfamily is xenobiotic metabolism. […]
# human CYP2E1, CYP2E1 (gene 1571), sequence (P05181 whole entry, looked up): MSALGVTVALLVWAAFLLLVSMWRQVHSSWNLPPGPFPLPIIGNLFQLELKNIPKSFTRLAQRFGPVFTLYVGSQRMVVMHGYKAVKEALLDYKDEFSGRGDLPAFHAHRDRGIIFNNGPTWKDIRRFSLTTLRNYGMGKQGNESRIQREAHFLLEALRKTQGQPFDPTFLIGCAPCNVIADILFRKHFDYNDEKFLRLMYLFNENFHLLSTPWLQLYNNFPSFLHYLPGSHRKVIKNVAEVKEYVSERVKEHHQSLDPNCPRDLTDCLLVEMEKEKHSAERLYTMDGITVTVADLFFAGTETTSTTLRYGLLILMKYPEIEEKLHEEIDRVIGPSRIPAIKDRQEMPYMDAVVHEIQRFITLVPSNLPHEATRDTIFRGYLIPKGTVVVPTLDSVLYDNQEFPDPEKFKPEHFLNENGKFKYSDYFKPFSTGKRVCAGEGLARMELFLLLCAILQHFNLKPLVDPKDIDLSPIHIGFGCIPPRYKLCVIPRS
smiles,measurement,value
N#CSCSc1nc2ccccc2s1,AC50,5.32 µM (active)
